Data on 19 compounds can be found in the supplement of paper PMC3414501.

Structures can show the parent of a compound that is named as a salt.

For test [1], the system named is S. cerevisiae SK1 pCDA2-eGFP (USY613), sporulating. Briefly: CDA2-GFP sporulation assay sensitivity score (z-score vs DMSO controls); higher = stronger inhibition of sporulation, active = hit call of the paper.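 Note: active if sensitivity score above 5.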
For test [2], the system named is S. cerevisiae AD1-9 (efflux-pump deficient), vegetative growth in YPD. Briefly: growth sensitivity score (doubling time z-score vs DMSO controls); higher = slower growth, strongly negative scores also mark growth inhibition (complete suppression), active = hit call of the paper. The gist of the method: (§1)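 Saccharomyces cerevisiae strains BY4741 and AD1-9 were seeded in rich medium in microtiter plates at an OD600 of 0.065. Compounds were added at a 1:100 dilution of DMSO stock. Optical density was read every 15 min for 24 hours on a Tecan GENios reader. Average doubling time was the time taken to reach a set generation point divided by generation number, and the growth sensitivity score was (compound mean − DMSO-control mean)/DMSO-control SD, using eight DMSO controls per experiment.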

Test [3] has as its system S. cerevisiae BY4741 (wild-type), vegetative growth in YPD. The test is described as above. The method, boiled down:
as §1

The mark [4] stands for this setting: stock concentration (mM, diluted 1:100): 10.
The mark [5] stands for this setting: stock concentration (mM, diluted 1:100): 8.7.
[6] abbreviates: stock concentration (mM, diluted 1:100): 10.1.
Setting [7] is: stock concentration (mM, diluted 1:100): 9.7.
Where [8] appears, read: stock concentration (mM, diluted 1:100): 8.2.

With `c1cncc([C@@H]2CCCN2)c1` [Nornicotine], in test [1] (setting [4]), the “CDA2-GFP sporulation assay sensitivity score” value is 2.1 (inactive). Moreover, the results for the growth sensitivity score in test [2] (setting [4]) and in test [3] (setting [4]) were -0.25 (inactive) and 0.91 (inactive), respectively.

On to `CC(=O)O[C@H]1C[C@@H]2CC[C@@H]3[C@H](CC[C@@]4(C)[C@H]3C[C@H]([N+]3(C)CCCCC3)[C@@H]4OC(C)=O)[C@@]2(C)C[C@@H]1[N+]1(C)CCCCC1` [Pancuronium], for which the “CDA2-GFP sporulation assay sensitivity score” value in test [1] (setting [5]) was 2.51 (inactive). Also, the growth sensitivity score in test [2] (setting [5]) was -8.57; in test [3] (setting [5]), -0.39 (inactive).

`C[N+]1(CCC(C(N)=O)(c2ccccc2)c2ccccc2)CCCCC1` [Fenpiverinium bromide]: the “CDA2-GFP sporulation assay sensitivity score” value in test [1] (setting [6]) was 0.3 (inactive). The growth sensitivity score in test [2] (setting [6]) is -1.25 (inactive); in test [3] (setting [6]), -1.06 (inactive).

Regarding `CN1C(=O)CN=C(c2ccccc2)c2cc(Cl)ccc21` [Diazepam], the “CDA2-GFP sporulation assay sensitivity score” value in test [1] (setting [4]) was 4.97 (inactive). Further, the growth sensitivity score in test [2] (setting [4]) was 5.55 (active); in test [3] (setting [4]), 2.97 (active).

With `C[N+]1(C)CCN(c2ccccc2)CC1` [Dimethylphenylpiperazinium Iodide], in test [1] (setting [4]), the “CDA2-GFP sporulation assay sensitivity score” value was -0.6 (inactive). Also, the growth sensitivity score is -0.59 (inactive) in test [2] (setting [4]) and -0.67 (inactive) in test [3] (setting [4]).

Take `C[C@H]1CCC[C@H](O)CCCCCc2cc(O)cc(O)c2C(=O)O1` [Zeranol]: the “CDA2-GFP sporulation assay sensitivity score” value in test [1] (setting [4]) is -2.75 (inactive). In addition, the growth sensitivity score in test [2] (setting [4]) is 18.3 (active); in test [3] (setting [4]), 1.77 (inactive).

Take `CN1CCC(c2ccc(F)cc2)C(COc2ccc3c(c2)OCO3)C1` (stereo not given) [Methyl paroxetine]: in test [1] (setting [7]), the “CDA2-GFP sporulation assay sensitivity score” value is 0.37 (inactive). In addition, the growth sensitivity score in test [2] (setting [7]) is 35 (active); in test [3] (setting [7]) it was 2.48 (active).

Regarding `NC1=NC(=O)C(c2ccccc2)O1` (stereo not given) [Pemoline], the “CDA2-GFP sporulation assay sensitivity score” value in test [1] (setting [4]) is 0.99 (inactive). The figures for the growth sensitivity score in test [2] (setting [4]) and in test [3] (setting [4]) were 0.67 (inactive) and -1.83 (inactive), respectively.

As for `NCCc1ccccn1` [2-(2-aminoethyl)pyridine], the “CDA2-GFP sporulation assay sensitivity score” value in test [1] (setting [4]) was -1.07 (inactive). The growth sensitivity score was -0.62 (inactive) in test [2] (setting [4]) and -1.35 (inactive) in test [3] (setting [4]).

As for `FC(F)(F)c1cccc(N2CCNCC2)c1`, the “CDA2-GFP sporulation assay sensitivity score” value in test [1] (setting [4]) is 0.69 (inactive). In addition, the growth sensitivity score in test [2] (setting [4]) was 2.22 (active); in test [3] (setting [4]), 1.25 (inactive).

As to `O=C(O)C(Cl)Cl` [Dichloroacetic acid], the “CDA2-GFP sporulation assay sensitivity score” value in test [1] (setting [4]) is 1.21 (inactive). Besides, the growth sensitivity score was 0.15 (inactive) in test [2] (setting [4]) and -0.8 (inactive) in test [3] (setting [4]).

`COc1ccc2c(c1)[C@]13CCCC[C@@H]1[C@H](C2)N(C)CC3` [Dextromethorphan hydrobromide]: in test [1] (setting [8]), the “CDA2-GFP sporulation assay sensitivity score” value is 14.1 (active). The growth sensitivity score is -0.05 (inactive) in test [2] (setting [8]) and -0.39 (inactive) in test [3] (setting [8]).

`O=C1Nc2ccc(Cl)cc2C(c2ccccc2Cl)=NC1O` (stereo not given) [Lorazepam]: in test [1] (setting [4]), the “CDA2-GFP sporulation assay sensitivity score” value was 5 (inactive). Also, the growth sensitivity score in test [2] (setting [4]) was 2.16 (active); in test [3] (setting [4]), -0.91 (inactive).

Turning to `C[C@]12CC[C@H]3[C@@H](CCC4=CC(=O)CC[C@@]43C)[C@@H]1CC[C@@H]2O` [Testosterone], the “CDA2-GFP sporulation assay sensitivity score” value in test [1] (setting [4]) is 21.1 (active). Moreover, the growth sensitivity score in test [2] (setting [4]) was 44.5 (active); in test [3] (setting [4]), 4.61 (active).

For `CC(O)(CS(=O)(=O)c1ccc(F)cc1)C(=O)Nc1ccc(C#N)c(C(F)(F)F)c1` (stereo not given) [Bicalutamide], the “CDA2-GFP sporulation assay sensitivity score” value in test [1] (setting [4]) was 0.41 (inactive). Also, the growth sensitivity score in test [3] (setting [4]) was 0.66 (inactive).

Regarding `CNCC(O)c1ccc(O)cc1` (stereo not given) [Synephrine], the “CDA2-GFP sporulation assay sensitivity score” value in test [1] (setting [4]) was 4.04 (inactive). In addition, the growth sensitivity score in test [2] (setting [4]) was 0.18 (inactive); in test [3] (setting [4]), -1.07 (inactive).

As for `NC(=O)OCCCc1ccccc1` [Phenprobamate], in test [1] (setting [6]), the “CDA2-GFP sporulation assay sensitivity score” value is -0.41 (inactive). For the same compound, the growth sensitivity score was -0.54 (inactive) in test [2] (setting [6]) and 0.48 (inactive) in test [3] (setting [6]).

Regarding `CCCCC/C=C\C/C=C\C/C=C\C/C=C\CCCC(=O)Nc1ccc(O)cc1`, the “CDA2-GFP sporulation assay sensitivity score” value in test [1] (setting [4]) is -4.74 (inactive). In addition, the growth sensitivity score in test [3] (setting [4]) is 2.55 (active).

In the case of `COc1ccc2[nH]cc(CCN)c2c1` [5-Methoxytryptamine], the “CDA2-GFP sporulation assay sensitivity score” value in test [1] (setting [4]) is 3.61 (inactive). Besides, the growth sensitivity score in test [2] (setting [4]) was -1.13 (inactive); in test [3] (setting [4]) it was 0.09 (inactive).
